HT1080 IDH1KD tx: kills HT-1080 cells with IDH1 knockdown; AID 686971; Potency, µM (top dose mostly 46.1 µM), for inactives: at the top dose activity, negative = toxicity, actives largely listed as cytotoxic; 2% of 360,000 active; HT-1080 IDH1 knockdown viability, ATP luminescence, 48 h;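 also: potency is read from the fitted curve at half-maximal effect; 0% = DMSO wells and -100% = cell-free medium wells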
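Cytotoxicity counter-line: IDH1KD HT-1080, 48 h, CellTiter-Glo. Curves classed by r2, magnitude and activity.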
DT40 TDP1 no CPT: qHTS for Inhibitors of human tyrosyl-DNA phosphodiesterase 1 (TDP1): qHTS in cells in absence of CPT; AID 686978, 2013; Potency, µM (top dose mostly 46.2 µM), inactives show at the top dose activity change, negative = growth inhibition, actives largely listed as inhibitors; 15% of 420,000 active; DT40 Tdp1-/- hTDP1 cells, no CPT, ATP luminescence, 48 h; also: potency is read from the fitted curve at half-maximal effect; nearly all actives have a fitted effect of over 55% in size
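Chicken DT40 Tdp1-/- cells complemented with human TDP1, screened without camptothecin (DMSO vehicle only), 400 cells/well. Compounds pin-transferred, cells incubated at 37 °C for at least 48 hr. Growth read as ATP-dependent luminescence (CellTiter-Glo, 30 min at RT).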
HT1080-NT tox: kills 2HG-producing HT-1080-NT fibrosarcoma cells; HT-1080-NT fibrosarcoma viability, CellTiter-Glo ATP luminescence, 48 h; Potency, µM (highest dose often 46.1 µM), for inactives: at the highest dose activity, negative = less viability, actives largely listed as cytotoxic; 1.6% of 360,000 active;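 also: NT is the 2HG producing partner of a matched IDH1 knockdown line; potency is read from the fitted curve at half-maximal effect; 0% = DMSO-treated cells and -100% = media-only wells without cells; nearly all actives have a fitted effect of over 55% in size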
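Fibrosarcoma NT cells, 750 per well in 5% FBS RPMI, were exposed to compound for 48 hours. Viability: CellTiter-Glo luminescence.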
IL1B secr inh: inflammasome signaling inhibition, IL-1 beta readout | activity change, % at 57.5 µM | 4.7% of 360,000 active | THP-1 LPS/ATP IL-1B secretion, AlphaLISA, 16 h; active compounds read low; in the data active = activity change below about -50%; inconclusive = mostly about -30% to -49%
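THP-1 cells pretreated 1 hr with compounds (up to 57.5 uM final), then stimulated with LPS (250 ng/mL final) plus ATP (1.25 mM final); secreted IL-1B measured by AlphaLISA after 16 hr, decreased signal indicating inhibition.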
DT40 TDP1 CPT: DT40-hTDP1 cell growth loss with CPT; chicken DT40 Tdp1-/-;hTDP1 cells + 20 nM CPT, ATP luminescence, 48 h; Potency, µM (top dose mostly 46.2 µM), without a hit: at the top dose activity change, negative = growth inhibition, most hits filed as inhibitors; 12% of 420,000 active; also: potency is read from the fitted curve at half-maximal effect; nearly all actives have a fitted effect of over 55% in size
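Chicken DT40 Tdp1-/- cells complemented with human TDP1, 400 cells/well, exposed to compounds plus 20 nM camptothecin for at least 48 h at 37 C; viability read as ATP content by CellTiter-Glo luminescence.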
An asterisk follows results filed as active; ? = inconclusive; . = no result shown. An excerpt weighted towards active compounds, which were near 19% of everything screened. Unless noted, calls follow the shape of the dose curve; as a rule, active = well fitted curve in the direction sought with a large enough effect; inconclusive = small, poorly fitted or top-dose-only effect, or another doubt; inactive = no such curve, though single readings can be large; an effect the other way counts as inactive or inconclusive. Unless noted, % is scaled to controls: 0 for no effect and ±100 for the full control effect.

SMILES	HT1080 IDH1KD tx	DT40 TDP1 no CPT	HT1080-NT tox	IL1B secr inh	DT40 TDP1 CPT
COc1cccc(CNC(=O)c2c3c(nc4ccccc24)C(=O)N(C2CCCCC2)C3)c1	.	21µM*	.	.	13µM*
COc1ccc(C2SCC(C(=O)NCc3ccc(F)cc3)N2C(C)=O)cc1 (stereo unspecified)	6%	-11%	3%	-8	-7%
NS(=O)(=O)c1ccc(CCNS(=O)(=O)c2ccc(Cl)nc2)cc1	0%	19%	5%	2	-14%
Cc1cc2c(=Cc3ccc(N(C)C)cc3)c3ccccc3n2[n+]1C	4.6µM*	0.46µM*	15µM*	-2	0.52µM*
Cc1ccc(C(=O)O)cc1S(=O)(=O)Nc1ccccc1C(=O)NC1CC1	1%	3%	3%	21	13%
CSc1cccc(NC(=O)/C=C/c2ccco2)c1	1%	?	-1%	-5	23µM*
Cc1ccc(OCCCOc2cccc3cccnc23)cc1C	?	?	-23%	-7	?
CCN(Cc1ccccc1)c1ccc(/C=N/N=C(N)N)cc1	?	13µM*	18µM*	-100*	10µM*
COc1ccc(-c2[nH]ncc2CN2CCN(C(=O)c3ccco3)CC2)cc1F	4%	?	-11%	-14	15%
Cc1ccc(O)c(-c2cc(-c3ccccc3[N+](=O)[O-])[nH]n2)c1	-11%	-14%	0%	-87*	-4%
CCCCN(CCCC)c1nc(OC)nc(-n2nnc(C(C)=O)c2C)n1	-12%	?	0%	-1	23µM*
CCN(CC)c1cc2nc(C)n(Cc3ccccc3)c(=O)c2cc1NC(=O)C1CC1	-1%	?	0%	-10	?
N#Cc1ccc(NC(=S)N2CCC3CC2c2cc(-c4ccc5c(c4)OCO5)ccc23)cc1 (stereo unspecified)	-12%	?	-17%	-7	?
O=C(c1cc(COc2ccc(-n3cncn3)cc2)on1)N1CCCC1	9%	-21%	19%	-3	-20%
CC(C)(C)C(=O)Nc1cc(S(=O)(=O)N2CCCCC2)ccc1N1CCCCC1	?	23µM*	?	0	16µM*
C=CCNc1nnc(Cc2ccc(C(C)C)cc2)c(=O)[nH]1	-23%	3.3µM*	-5%	6	7.3µM*
Cn1ncc(Oc2ccc([N+](=O)[O-])cc2)c(Cl)c1=O	3%	1%	9%	.	2%
CC1CCCN(CCOCCOc2ccc(Cl)cc2Br)C1 (stereo unspecified)	11µM*	18µM*	22µM*	?	?
COCCNC(=S)N1CCc2cc(OC)c(OC)cc2C1COc1ccc(C(C)C)cc1 (stereo unspecified)	-28%	?	-10%	?	?
O=C(Cn1cc(C(F)(F)F)cc(Cl)c1=O)NC1CCS(=O)(=O)C1 (stereo unspecified)	5%	7%	1%	14	-2%
COc1ccc(NC(=S)NCCCCCC(=O)C[N+](=O)[O-])cc1	-24%	-3%	-27%	-26	-20%
COc1ccc(S(=O)(=O)N(C)CC(=O)N2CCN(c3ccc(F)cc3)CC2)cc1OC	-2%	22µM*	2%	-3	?
Cc1cc(C)c2c(-n3cccc3)c(C(=O)NNS(=O)(=O)c3ccc(Cl)cc3)sc2n1	12%	-12%	7%	3	-5%
Cc1ccc(Sc2nc(-c3ccccc3)nnc2C(F)(F)F)cc1	9%	21µM*	0%	0	21µM*
Cc1nn(C)c(C(=O)Sc2cccc(Cl)c2)c1[N+](=O)[O-]	-18%	2.9µM*	-9%	-11	4.6µM*
SMILES	HT1080 IDH1KD tx	DT40 TDP1 no CPT	HT1080-NT tox	IL1B secr inh	DT40 TDP1 CPT
O=C(Nc1cccc(S(=O)(=O)N2CCCCCC2)c1)C1CCC1	2%	?	6%	-5	-11%
CCOC(=O)c1ccc(NC(=O)CSc2ccc(-c3ccccn3)nn2)cc1	?	18µM*	?	59	21µM*
COc1ccc2[nH]c(=O)c(-c3nnn(-c4ccccc4)n3)cc2c1	10%	?	9%	?	?
O=C(NCCc1csc(-c2ccc(F)cc2)n1)c1cccc(F)c1	.	18µM*	.	.	?
O=C(CSc1ccc(-c2cccc([N+](=O)[O-])c2)nn1)N1CCCC1	9%	-13%	17%	-10	5%
COC(=O)C1=C(C)N(Cc2ccc(OC)cc2)C(=O)/C1=C\c1ccco1	-18%	16µM*	-12%	19	26µM*
CN1CCN(c2nc3ccccc3nc2C(C#N)C(=O)OC2CCCCC2)CC1 (stereo unspecified)	2%	?	-6%	?	29µM*
O=C1c2ccccc2S(=O)(=O)N1CCS(=O)(=O)c1ccc(F)cc1	-9%	-8%	-2%	-76*	15%
COc1cc(=O)n2c(c1C(=O)NCc1ccc3c(c1)OCO3)CCN(C(=O)c1ccc(C)cc1)CC2	.	-3%	.	.	6%
O=C(Nc1ccc2c(c1)OCCO2)C1c2ccccc2OCC(=O)N1CCCN1CCOCC1 (stereo unspecified)	14%	-16%	14%	47	-8%
COc1ccc(Nc2c3c(nc4ccccc24)CCC3)cc1	?	21µM*	23µM*	.	?
COc1ccc(C(=O)NCCCSC)cc1OC1CCN(C(C)C)CC1	10%	-6%	6%	7	-11%
CC(C)(C)OC(=O)N1CCC(CC2CC(c3ccncc3)=NO2)(C(=O)O)CC1 (stereo unspecified)	13%	-4%	8%	16	16%
COc1cccc(NC(=O)COc2ccccc2C(=O)Nc2ccccc2)c1	-10%	?	-8%	.	?
CC(=O)NCCn1c(SCc2cc(F)ccc2F)nc2ccccc2c1=O	?	?	-5%	8	?
CN1CCN(C(=O)/C=C/c2c(F)cccc2Cl)CC1	19%	12%	21%	-4	2%

Compound activity (PubChem)
